{"source": "PubChem BioAssay (Tox21)", "note": "Inconclusive results are not listed. A call without a number means that no potency is given here. Activity calls are given as the source filed them. Calls follow the shape of the dose curve; as a rule, active = well fitted cell-killing curve with a large enough effect in the repeat runs; inconclusive = weak or mixed curves, or effect the other way; inactive = flat fitted curve, though single readings scatter.", "data": [{"assay": "qHTS RealTime-Glo MT Cell Viability Assay in HEK293 cells - 0 hour (AID 1224880); also: top concentration of the series differs between compounds; nearly all actives have a fitted effect of over 45% in size", "details": "RealTime-Glo luminescence; series mostly up to 76.8 µM", "from_the_text": "U.S. Tox21 Program National Center for Advancing Translational Sciences [NCATS] NIH Chemical Genomics Center [NCGC] U.S. Environmental Protection Agency [EPA] National Institutes of Environmental Health Sciences [NIEHS] National Toxicology Program [NTP] U.S. Food and Drug Administration [FDA] Tox21 Assay Overview: Measure of cell viability is critical in the cell-base assay. Analysis of cell viability is necessary for the characterization of cell responses to cytotoxic drugs and environmental stress. A RealTime-Glo MT Cell Viability Assay to monitor cell viability in real time of continues cell culture during 40 hours of compound treatment was used to screen Tox21 10K library compounds in Hek293 cells. The RealTime-Glo MT Cell Viability Assay is a nonlytic, homogeneous, bioluminescent method to measure cell viability in real time using a simple, plate-based method. The assay involves adding NanoLuc luciferase and a cell-permeant prosubstrate to cells in culture. Viable cells reduce the proprietary prosubstrate to generate a substrate for NanoLuc luciferase. This substrate diffuses from cells into the surrounding culture medium, where it is rapidly used by the NanoLuc Enzyme to produce a luminescent signal. The signal correlates with the number of viable cells, making the assay well suited for cytotoxicity studies.\nTox21 Assay Protocol Summary: The mixture of Hek293 cell suspension and reagents were dispensed at 600cells/6 ul/well in 1536-well tissue culture treated black solid bottom plates using a Multidrop dispenser. After the assay plates were incubated at a 37 C/5% CO2 incubator for 5 hours, 23 nL of compounds dissolved in DMSO, positive and negative controls was transferred to the assay plate by a pintool work station. The plates were incubated at 37 C for 40 hours. The luminescence intensity were measured at 0h, 8h, 16h, 24h, 32h and 40h time points using ViewLux plate reader during compound treatment.", "values": [{"smiles": "CC(C)=CCC/C(C)=C/C#N", "Potency": "inactive"}, {"smiles": "CC[C@H]1OC(=O)[C@H](C)[C@@H](O[C@H]2C[C@@](C)(OC)[C@@H](O)[C@H](C)O2)[C@H](C)[C@@H](O[C@@H]2O[C@H](C)C[C@H](N(C)C)[C@H]2O)[C@](C)(OC)C[C@@H](C)C(=O)[C@H](C)[C@@H](O)[C@]1(C)O", "Potency": "inactive"}, {"smiles": "Cc1nc2ccc(CN(C)c3ccc(C(=O)N[C@@H](CCC(=O)O)C(=O)O)s3)cc2c(=O)[nH]1", "Potency": "inactive"}, {"smiles": "CCNS(=O)(=O)c1ccc(C)cc1", "Potency": "inactive"}, {"smiles": "CC(C)C[C@@H](N)C(=O)O", "activity change, negative = cytotoxicity": "5.62% [at 15.8 µM] (inactive)"}, {"smiles": "CC1=NN(c2cc(S(=O)(=O)O)ccc2Cl)C(=O)C1N=Nc1ccccc1", "note": "(stereo not given)", "Potency": "inactive"}, {"smiles": "COc1cc(C)nc(-n2nc(C)cc2OC)n1", "Potency": "inactive"}, {"smiles": "CC[N+](CC)(CC(=O)Nc1c(C)cccc1C)Cc1ccccc1", "note": "(tested in a mixture with another compound)", "Potency": "inactive"}, {"smiles": "Cc1ccccc1N=C(N)N=C(N)N", "Potency": "inactive"}, {"smiles": "CCOC(=O)CCC(=O)OCC", "Potency": "inactive"}, {"smiles": "CO[C@@]1(NC(=O)CSC[C@@H](N)C(=O)O)C(=O)N2C(C(=O)O)=C(CSc3nnnn3C)CS[C@@H]21", "Potency": "inactive"}, {"smiles": "CC1=NS(=O)(=O)c2cc(Cl)ccc2N1", "Potency": "inactive"}, {"smiles": "CCC(C(=O)NC(=O)NC(C)=O)c1ccccc1", "note": "(stereo not given)", "Potency": "inactive"}, {"smiles": "O=S(=O)(O)c1cccc2c(S(=O)(=O)O)cccc12", "Potency": "inactive"}, {"smiles": "Cc1coc2ccccc2c1=O", "Potency": "inactive"}, {"smiles": "FB(F)F", "Potency": "inactive"}, {"smiles": "CCCCN(CCC(=O)OCC)C(C)=O", "Potency": "inactive"}, {"smiles": "CCOC(=O)c1ccccc1", "Potency": "inactive"}, {"smiles": "Nc1c2c(nc3c1CCC3)CCCC2", "Potency": "inactive"}, {"smiles": "C1CCC2(CCCCO2)OC1", "Potency": "inactive"}, {"smiles": "CC(N)C12CC3CC(CC(C3)C1)C2", "note": "(stereo not given)", "Potency": "inactive"}, {"smiles": "Nc1ccn([C@@H]2O[C@H](CO)[C@@H](O)C2(F)F)c(=O)n1", "Potency": "inactive"}, {"smiles": "C[N+](C)(CCOc1ccccc1)Cc1cccs1", "Potency": "inactive"}, {"smiles": "CCCCCCCCCCCCSC", "Potency": "inactive"}, {"smiles": "Cc1ncc([C@@H](CCCCCCc2ccc3c(n2)NCCC3)CC(=O)O)cn1", "Potency": "inactive"}, {"smiles": "CCCCCCCC1CCCC1=O", "note": "(stereo not given)", "Potency": "inactive"}, {"smiles": "O=C(O)CNC(=O)c1ccccc1", "Potency": "inactive"}, {"smiles": "CCCC(C)C(=O)OCC", "note": "(stereo not given)", "Potency": "inactive"}, {"smiles": "CCCCCC(C)N", "note": "(stereo not given)", "Potency": "inactive"}, {"smiles": "NC(=O)NC1N=C([O][Al])NC1=O", "note": "(stereo not given)", "Potency": "inactive"}, {"smiles": "CNCCO", "Potency": "inactive"}, {"smiles": "C=COC(=O)C(C)(CC)CCC(C)C", "note": "(stereo not given)", "Potency": "inactive"}, {"smiles": "CC(C)(C)C(=O)c1ccccc1", "Potency": "inactive"}, {"smiles": "CCN[C@@H]1C[C@H](N)[C@@H](OC2OC(CN)=CCC2N)[C@H](O)[C@H]1O[C@H]1OC[C@](C)(O)[C@H](NC)[C@H]1O", "note": "(stereo not given in full)", "activity change, negative = cytotoxicity": "1.44% [at 0.29 µM] (inactive)"}, {"smiles": "CCCCCCC1CCC(=O)O1", "note": "(stereo not given)", "Potency": "inactive"}, {"smiles": "Cc1ncc(COP(=O)(O)O)c(C=O)c1O", "Potency": "inactive"}, {"smiles": "O=Cc1cccc(Br)c1", "Potency": "inactive"}, {"smiles": "CC(=O)c1ccc2ccccc2c1", "Potency": "inactive"}, {"smiles": "CN(C)C(=O)Oc1ccc[n+](C)c1", "Potency": "inactive"}, {"smiles": "CC1=CC(=O)[C@H]2C[C@@H]1C2(C)C", "Potency": "inactive"}]}]}
